# In PubChem BioAssay (NCATS):
# Where “and” joins values, the source holds several entries; their conditions need not be identical. Identical values can stand only once. For some of these results: Potency and affinity values are given separately. Calls of active or inactive are those of the source. Where a call stands in place of a potency, no number is given.
# Key:
# [1] = Ebola virus entry assay, green channel fluorescence
# [2] = Ebola virus entry assay, reporter ratio channel; Channel type: primary
# [3] = Ebola virus entry assay, blue channel (ratio component)
# [4] = Ebola virus entry assay, blue channel fluorescence
# [5] = Ebola virus entry reporter assay, green channel fluorescence
# [6] = Ebola virus entry cell assay, ratio channel
# [7] = Immunotoxin (HA22) sensitization/mitigation study. Vehicle arm (PBS) (AID 1159510); settings: cancer cells viability with PBS vehicle (HA22 study); series mostly up to 46.1 µM; note: potency is the fitted concentration of half-maximal effect
# [8] = Immunotoxin (SS1P) sensitization/mitigation study. Vehicle arm (DMEM) (AID 1159513); settings: cell viability with vehicle (DMEM); series mostly up to 46.1 µM; note: potency is the fitted concentration of half-maximal effect
structure (smiles),measurement,setting,value
COc1ncnc(NS(=O)(=O)c2ccc(N)cc2)c1OC,outcome,[1],inactive
same,outcome,[2],inactive
same,outcome,[3],inactive
O=C(O)COc1ccccc1,outcome,[1],inactive
same,outcome,[2],inactive
same,outcome,[3],inactive
CC(=O)N[C@@H](Cc1ccc(O)cc1)C(=O)O,outcome,[1],inactive
same,outcome,[2],inactive
same,outcome,[3],inactive
CCOC(=O)C(=O)CCCCCCl,outcome,[1],inactive
same,outcome,[2],inactive
same,outcome,[3],inactive
OCc1ccccn1,outcome,[1],inactive
same,outcome,[2],inactive
same,outcome,[3],inactive
N[C@H]1C(O)O[C@H](CO)[C@@H](O)[C@@H]1O (stereo partly drawn),outcome,[1],inactive
same,outcome,[2],inactive
same,outcome,[3],inactive
O=C(O)Cc1ccccc1Oc1ccc(Cl)cc1Cl,outcome,[1],inactive
same,outcome,[2],inactive
same,outcome,[3],inactive
CC(C[N+](C)(C)C)OC(N)=O (stereo not drawn),outcome,[1],inactive
same,outcome,[2],inactive
same,outcome,[3],inactive
CCC(=O)O[C@@H]1C=C2CCC3C(CCC4(C)C3CC[C@@H]4OC(=O)CC)C2CC1 (stereo partly drawn),outcome,[1],inactive
same,outcome,[2],inactive
same,outcome,[3],inactive
Oc1c(I)cc(I)c2cccnc12,outcome,[1],inactive
same,outcome,[2],inactive
same,outcome,[3],inactive
CCC1(CCC(C)C)C(=O)NC(=O)NC1=O,outcome,[1],inactive
same,outcome,[2],inactive
same,outcome,[3],inactive
COc1ccccc1N1CCN(CC(O)COc2cc(OC)c(OC)c(OC)c2)CC1 (stereo not drawn),outcome,[1],inactive
same,outcome,[2],inactive
same,outcome,[3],inactive
CN[C@@H](C)[C@H](O)c1ccccc1,outcome,[1],inactive
same,outcome,[2],inactive
same,outcome,[3],inactive
COc1c(N2CCNC(C)C2)c(F)cc2c(=O)c(C(=O)O)cn(C3CC3)c12 (stereo not drawn),outcome,[1],inactive
same,outcome,[2],inactive
same,outcome,[3],inactive
Nc1ccc(S(=O)(=O)Nc2ccccc2)cc1,outcome,[1],inactive
same,outcome,[2],inactive
same,outcome,[3],inactive
CCCCCCCCOc1ccc(C(=O)c2ccccc2)c(O)c1,outcome,[1],inactive
same,outcome,[2],inactive
same,outcome,[3],inactive
CCN1CCN(c2cc3c(cc2F)c(=O)c(C(=O)O)cn3C2CC2)CC1,outcome,[1],inactive
same,outcome,[2],inactive
same,outcome,[3],inactive
CC(=O)N[C@@H](CCC(N)=O)C(=O)O,outcome,[1],inactive
same,outcome,[2],inactive
same,outcome,[3],inactive
NCCS,outcome,[1],inactive
same,outcome,[2],inactive
same,outcome,[3],inactive
CCN(CC)c1ccc(C(=C2C=CC(=[N+](CC)CC)C=C2)c2cc(S(=O)(=O)O)ccc2S(=O)(=O)[O-])cc1,outcome,[1],inactive
same,outcome,[2],inactive
same,outcome,[3],inactive
Cc1c(C)c2c(c(C)c1OC(=O)c1cccnc1)CC[C@@](C)(CCC[C@H](C)CCC[C@H](C)CCCC(C)C)O2,outcome,[1],inactive
same,outcome,[2],inactive
same,outcome,[3],inactive
CC(C)(C)NC[C@H](O)c1ccc(O)cc1Cl,outcome,[1],inactive
same,outcome,[2],inactive
same,outcome,[3],inactive
COCCOCCO,outcome,[1],inactive
same,outcome,[2],inactive
same,outcome,[3],inactive
O=C(O)CNC(=O)CNC(=O)CNC(=O)CSC(=O)c1ccccc1,outcome,[1],inactive
same,outcome,[2],inactive
same,outcome,[3],inactive
O=C(O)c1ccccc1NCCc1ccccc1,outcome,[1],inactive
same,outcome,[2],inactive
same,outcome,[3],inactive
O=C(O)c1cc(Oc2ccc(C(F)(F)F)cc2Cl)ccc1[N+](=O)[O-],outcome,[1],inactive
same,outcome,[2],inactive
same,outcome,[3],inactive
CCCCC(CC)COC(=O)c1ccc(N(C)C)cc1 (stereo not drawn),outcome,[1],inactive
same,outcome,[2],inactive
same,outcome,[3],inactive
C[C@@H]1CN(c2c(F)c(N)c3c(=O)c(C(=O)O)cn(C4CC4)c3c2F)C[C@H](C)N1,outcome,[1],inactive
same,outcome,[2],inactive
same,outcome,[3],inactive
C[C@@H](N)C(=O)O,outcome,[1],inactive
same,outcome,[2],inactive
same,outcome,[3],inactive
Cc1cccc(C)c1NC(=O)c1ccccc1C(=O)O,outcome,[1],inactive
same,outcome,[2],inactive
same,outcome,[3],inactive
Cc1cc(O)ccc1Cl,outcome,[1],inactive
same,outcome,[2],inactive
same,outcome,[3],inactive
CCOC(=O)c1cccnc1,outcome,[1],inactive
same,outcome,[2],inactive
same,outcome,[3],inactive
CCn1cc(C(=O)O)c(=O)c2cc3c(cc21)OCO3,outcome,[1],inactive
same,outcome,[2],inactive
same,outcome,[3],inactive
O=C(O)CC(O)C(=O)O (stereo not drawn),outcome,[1],inactive
same,outcome,[2],inactive
same,outcome,[3],inactive
Cc1cc(C(=O)NNCc2ccccc2)no1,outcome,[4],inactive
same,outcome,[5],inactive
same,outcome,[6],inactive
COc1cccc2c1C(=O)c1c(O)c3c(c(O)c1C2=O)C[C@](O)(C(=O)CO)C[C@@H]3O[C@H]1C[C@H](N)[C@@H](O)[C@H](C)O1,AC50,[6],7.08 µM (active)
Cc1ccc(S(=O)(=O)Nc2cc(Cl)ccc2C(=O)Nc2nc(-c3ccccc3)cs2)cc1,Potency,[7],5.9 µM (active)
same,Potency,[8],2.09 µM (active)
CCn1c(-c2nonc2N)nc2c(C#CC(C)(C)O)ncc(OC[C@H]3CCCNC3)c21,Potency,[7],10.5 µM (active)
Cn1c2cc(S(C)=O)sc2c2cnn(Cc3cccc(N)c3)c(=O)c21 (stereo not drawn),Potency,[7],inactive
Cn1cncc1[C@@](N)(c1ccc(Cl)cc1)c1ccc2c(c1)c(-c1cccc(Cl)c1)cc(=O)n2C,Potency,[7],11.8 µM (active)
same,Potency,[8],20.9 µM (active)
CC(=O)OCC(=O)[C@@]1(O)[C@H](C)C[C@H]2[C@@H]3C=C(C)C4=Cc5c(cnn5-c5ccccc5)C[C@]4(C)[C@@H]3[C@@H](O)C[C@@]21C,Potency,[7],1.32 µM (active)
same,Potency,[8],26.4 µM (active)
CNc1nccc(-c2cccnc2Oc2cc(C(=O)Nc3cccc(C(F)(F)F)c3)ccc2C)n1,Potency,[7],14.8 µM (active)
same,Potency,[8],23.5 µM (active)
CCOc1cc2ncc(C#N)c(Nc3ccc(OCc4ccccn4)c(Cl)c3)c2cc1NC(=O)/C=C/CN(C)C,Potency,[7],4.69 µM (active)
same,Potency,[8],0.935 µM (active)
CCOc1cc(C=C2C(=O)N(c3ccccc3)N=C2C)cc(Cl)c1OCC(=O)OC,Potency,[7],18.7 µM (active)
same,Potency,[8],inactive
Cc1ccc(NC(=O)c2ccc(CN3CCN(C)CC3)cc2)cc1Nc1nc(-c2cccnc2)cs1,Potency,[7],20.9 µM (active)
same,Potency,[8],23.5 µM (active)
C[C@@H]1CN(CC(=O)Nc2ccc3c(c2)Cc2cccc(-c4cc(=O)cc(N5CCOCC5)o4)c2S3)C[C@H](C)O1,Potency,[7],16.6 µM (active)
CCc1cc(-c2n[nH]c(C)c2-c2ccc3c(c2)OCCO3)c(O)cc1O,Potency,[7],16.6 µM (active)
same,Potency,[8],2.64 µM (active)
C[C@H](NC(=O)Cc1cc(F)cc(F)c1)C(=O)N[C@@H]1C(=O)N(C)c2ccccc2-c2ccccc21,Potency,[7],inactive
same,Potency,[8],inactive
CCC=CC[C@H]1C(=O)CC[C@@H]1CC(=O)OC,Potency,[7],inactive
same,Potency,[8],inactive
CC(C)C[C@H](NC(=O)[C@@H](O)[C@H](N)Cc1ccccc1)C(=O)O,Potency,[7],inactive
CNC1CCN(C(Cc2cccc(-c3ccncc3)c2)C(=O)c2sc3c(F)ccc(F)c3c2Cl)CC1 (stereo not drawn),Potency,[7],20.9 µM (active)
CC(C)(C)COc1ccc(-n2cc(C(=O)O)cn2)cc1C#N,Potency,[7],18.7 µM (active)
same,Potency,[8],inactive
CC(C)CC(=O)Nc1n[nH]c2c1CN(C(=O)C1CCN(C)CC1)C2(C)C,Potency,[7],0.0526 µM (active)
same,Potency,[8],0.264 µM (active)
Cn1cc(-c2ccc3nnc(C(F)(F)c4ccc5ncccc5c4)n3n2)cn1,Potency,[7],inactive
same,Potency,[8],inactive
CCCCc1ccc(NS(=O)(=O)c2ccc(C)c(C(=O)N3CCN(c4cccc(C)c4C)CC3)c2)cc1,Potency,[7],20.9 µM (active)
same,Potency,[8],23.5 µM (active)
C[C@@H](Oc1cc(-n2cnc3ccc(CN4CCN(C)CC4)cc32)sc1C(N)=O)c1ccccc1C(F)(F)F,Potency,[7],0.0132 µM (active)
same,Potency,[8],0.0019 µM (active)
CCN(CC)CCn1c(=O)c(Cc2ccc(OC)cc2)nc2ccccc21,Potency,[7],inactive
same,Potency,[8],inactive
CN1CCC(CNc2ccc3ncc(-c4cccc(OC(F)(F)F)c4)n3n2)CC1,Potency,[7],20.9 µM (active)
same,Potency,[8],16.6 µM (active)
CCCCCN(CCC12CC3CC(CC(C3)C1)C2)C(=O)NCCCc1ccncc1,Potency,[7],11.8 µM (active)
same,Potency,[8],23.5 µM (active)
Cc1ccccc1C(C(=O)NC1CCCC1)N(C(=O)Cn1cnc2ccccc21)c1cccc(F)c1 (stereo not drawn),Potency,[7],23.5 µM (active)
CC(C)Oc1cc(Nc2nc(N[C@@H](C)c3ccc(F)cn3)ncc2Cl)[nH]n1,Potency,[7],20.9 µM (active)
same,Potency,[8],20.9 µM (active)
CCCS(=O)(=O)Nc1ccc(F)c(C(=O)c2c[nH]c3ncc(-c4ccc(Cl)cc4)cc23)c1F,Potency,[7],23.5 µM (active)
Cc1cccc(C#Cc2ccccc2)n1,Potency,[7],inactive
same,Potency,[8],inactive
COC(=O)[C@]12CCC(C)(C)C[C@@H]1[C@@H]1C(=O)C=C3[C@@]4(C)C=C(C#N)C(=O)C(C)(C)[C@@H]4CC[C@@]3(C)[C@]1(C)CC2,Potency,[7],0.526 µM (active)
same,Potency,[8],0.833 µM (active)
C=CC(=O)Nc1cc2c(Nc3ccc(F)c(Cl)c3)ncnc2cc1C#CC(C)(C)N1CCN(C)CC1,Potency,[7],0.833 µM (active)
same,Potency,[8],16.6 µM (active)
CC[C@H](Nc1ncnc2nc[nH]c12)c1nc2cccc(F)c2c(=O)n1-c1ccccc1,Potency,[7],20.9 µM (active)
CC[C@@H]1C(=O)N(C)c2cnc(Nc3ccc(C(=O)NC4CCC(N5CCN(CC6CC6)CC5)CC4)cc3OC)nc2N1C(C)C (stereo partly drawn),Potency,[7],0.0132 µM (active)
Nc1nccc(Oc2ccc(NC(=O)c3c[nH]cc(-c4ccc(F)cc4)c3=O)cc2F)c1Cl,Potency,[7],23.5 µM (active)
S=C(NCc1ccc2c(c1)OCO2)N1CCN(c2ncnc3c2oc2ccccc23)CC1,Potency,[7],18.7 µM (active)
same,Potency,[8],0.372 µM (active)
Cc1ccc(C(=O)Nc2cccc(C(F)(F)F)c2)cc1-c1ccc2nc(NCCN3CCOCC3)ncc2c1,Potency,[7],14.8 µM (active)
same,Potency,[8],13.2 µM (active)
O=C1C(CCC(O)c2ccc(F)cc2)C(c2ccc(O)cc2)N1c1ccc(F)cc1 (stereo not drawn),Potency,[7],inactive
same,Potency,[8],inactive
CNCc1ccc(-c2[nH]c3cc(F)cc4c3c2CCNC4=O)cc1,Potency,[7],20.9 µM (active)
N#Cc1ccc(COC[C@H]2O[C@@H](n3c(NCc4ccc(Cl)c(Cl)c4)nc4c(N)ncnc43)[C@@H](O)[C@@H]2O)cc1,Potency,[7],23.5 µM (active)
Cc1cn(-c2cc(NC(=O)c3ccc(C)c(Nc4nccc(-c5cccnc5)n4)c3)cc(C(F)(F)F)c2)cn1,Potency,[7],14.8 µM (active)
same,Potency,[8],26.4 µM (active)
COC(=O)Nc1ccc(-c2nc(N3CCOCC3)c3cnn(C4CCN(C(=O)OC)CC4)c3n2)cc1,Potency,[7],16.6 µM (active)
same,Potency,[8],0.187 µM (active)
COc1ncc(-c2ccc3nccc(-c4ccnnc4)c3c2)cc1NS(=O)(=O)c1ccc(F)cc1F,Potency,[7],0.418 µM (active)
same,Potency,[8],0.235 µM (active)
COc1nc(C)cnc1NS(=O)(=O)c1cccnc1-c1ccc(-c2nnco2)cc1,Potency,[7],inactive
same,Potency,[8],inactive
O=C(NCCCNc1nc(Nc2cccc(NC(=O)N3CCCC3)c2)ncc1I)c1cccs1,Potency,[7],11.8 µM (active) and 3.32 µM (active)
same,Potency,[8],20.9 µM (active) and 23.5 µM (active)
